Among the data in PubChem BioAssay (NCI) are growth values, retold here.

Compounds without any hit were thinned out: in the full panel of roughly 83,000, 20% have a hit.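 Activity criterion: percent growth below 10, measured after cells in 96-well plates were exposed to a single compound concentration for 48 hours.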 Unmarked numbers belong to inactive results. Active and inactive are the calls of the source.

Among the test systems are SK-MEL-2 melanoma; EKVX NSCLC; SN12C renal; UO-31 renal; ACHN renal; CAKI-1 renal; A498 renal; MOLT-4 leukemia; TK-10 renal; CCRF-CEM leukemia.
Common to all, as to experiment: NCI-60 one-dose screen, 48 h (100 = growth as untreated, 0 = no growth, -100 = all killed)
Common to all, as to details: 10 µM

As for `CS(=O)(=O)c1nccc(-c2c(-c3cccc(OCCN4CCOCC4)c3)nc3sccn23)n1`, the growth in the test on SK-MEL-2 melanoma was 102%; in the test with EKVX NSCLC, 101%; in the test with SN12C renal it was 96.8%; with UO-31 renal, 68.5%; with ACHN renal it was 90.9%; in the test with CAKI-1 renal, 85.3%. Also, the growth with A498 renal was 59.2%; in the test on MOLT-4 leukemia, 93.9%.

As for `COc1cc2nc(SCC(=O)Nc3cc(OC)c(OC)c(OC)c3)n(Cc3ccccc3)c(=O)c2cc1OC`, the growth in the test with SK-MEL-2 melanoma is 45.4%; in the test on EKVX NSCLC it was 75.5%; in the test with SN12C renal, 69.1%; in the test with TK-10 renal it was -12.5% (active); in the test with ACHN renal, 66.1%; in the test on CAKI-1 renal, 84.8%. Moreover, in the test with A498 renal, the growth is -8.93% (active).

For `CN(C)CCOc1cccc(-c2nc3sccn3c2-c2ccnc(S(C)(=O)=O)n2)c1`, the growth with SK-MEL-2 melanoma is 117%; with EKVX NSCLC, 99.5%; in the test on SN12C renal it was 90.5%; in the test with UO-31 renal, 72.1%; in the test on ACHN renal, 92.2%; in the test on CAKI-1 renal, 99.5%. Moreover, the figures for the growth in the test with A498 renal and in the test with MOLT-4 leukemia were 59.6% and 99.9%, respectively.

For `O=C(CCC(C(=O)c1ccccc1)c1ccccc1)c1ccccc1` (centres undefined), the growth is 45.4% with SK-MEL-2 melanoma; 76.2% with EKVX NSCLC; 79.7% in the test with SN12C renal; 102% in the test on TK-10 renal; 72.2% with ACHN renal; 52% in the test on CAKI-1 renal. Also, the figures for the growth with A498 renal, in the test with CCRF-CEM leukemia and in the test with MOLT-4 leukemia were 80.6%, 38.2% and 46.2%, respectively.

Regarding `COc1ccc(C(=O)c2cc3c(OC)c(OC)c(OC)cc3[nH]2)cc1`, the growth with SK-MEL-2 melanoma was 43.7%; in the test on EKVX NSCLC it was 98.4%; with SN12C renal, 75.1%; in the test with UO-31 renal it was 56%; in the test on ACHN renal it was 79.4%; in the test with CAKI-1 renal it was 128%. Moreover, the growth was 59.9% in the test on A498 renal, 42.8% in the test with CCRF-CEM leukemia and 50.2% in the test with MOLT-4 leukemia.

As to `COc1ccc2c(c1)C(CC(=O)NN)CCC2` (centres undefined), the growth in the test with SK-MEL-2 melanoma was 108%; with EKVX NSCLC, 109%; in the test on SN12C renal it was 104%; in the test with TK-10 renal it was 98.7%; in the test on ACHN renal it was 99.6%; in the test with CAKI-1 renal it was 91.2%. Also, the figures for the growth in the test with A498 renal, in the test on CCRF-CEM leukemia and in the test on MOLT-4 leukemia were 93.2%, 100% and 86.8%, respectively.

With `Cc1ccc(C)c(COc2cc(NC(=O)c3ccc4c(c3)OCO4)ccc2N(C)S(C)(=O)=O)c1`, the growth is 37.6% in the test on SK-MEL-2 melanoma; 29.6% in the test with EKVX NSCLC; 27.2% with SN12C renal; 54.1% in the test with TK-10 renal; 29.3% in the test on ACHN renal; 15.6% in the test on CAKI-1 renal. The results for the growth in the test with A498 renal, in the test with CCRF-CEM leukemia and in the test on MOLT-4 leukemia were -11.3% (active), 13.2% and 7.75% (active), respectively.

For `NS(=O)(=O)c1ccc(N2N=C(c3ccccc3)CCC2=O)cc1`, the growth with SK-MEL-2 melanoma is 107%; with EKVX NSCLC it was 130%; in the test on SN12C renal, 101%; with UO-31 renal, 104%; with ACHN renal, 114%; in the test on A498 renal, 83%. The results for the growth in the test on CCRF-CEM leukemia and with MOLT-4 leukemia were 108% and 93.2%, respectively.

As for `Cc1ccc(C(SCC(N)C(=O)O)(c2ccc(C)cc2)c2ccc(C)cc2)cc1` (centres undefined), the growth with SK-MEL-2 melanoma is -52.1% (active); in the test on EKVX NSCLC it was -8.36% (active); in the test with SN12C renal, 42.3%; in the test with UO-31 renal, 25.3%; in the test with ACHN renal, 60.3%; in the test on A498 renal it was 46.3%. In addition, the results for the growth with CCRF-CEM leukemia and in the test on MOLT-4 leukemia were 6.77% (active) and 7.71% (active), respectively.

`OCC1OC2C(NC(=S)N2c2ccccc2)C(O)C1O` (centres undefined): the growth in the test on SK-MEL-2 melanoma was 111%; in the test on EKVX NSCLC it was 101%; in the test on SN12C renal, 91.1%; with TK-10 renal, 109%; with ACHN renal, 103%; with CAKI-1 renal, 91.4%. Further, the growth in the test with A498 renal was 95.1%; with CCRF-CEM leukemia, 93.6%; in the test on MOLT-4 leukemia, 107%.

Consider `COc1cc2cc(Oc3ccc(NC(=O)Nc4ccc(C(F)(F)F)cc4)cc3)c(C)nc2cc1OC`, for which the growth in the test on SK-MEL-2 melanoma is 76.7%; with EKVX NSCLC, 75.7%; in the test with SN12C renal it was 72.2%; in the test on UO-31 renal, 87.6%; with ACHN renal, 56.1%; in the test on CAKI-1 renal, 70.4%. In addition, the growth in the test on CCRF-CEM leukemia is 68.5%; in the test with MOLT-4 leukemia, 61.9%.

As for `Nc1ncc(-c2cnn(C3CCNCC3)c2)cc1-c1nc2ccccc2o1`, the growth with SK-MEL-2 melanoma was 22.1%; in the test with EKVX NSCLC it was 85.3%; in the test with SN12C renal, 14.1%; with UO-31 renal, -17.7% (active); in the test with ACHN renal, 21.9%; in the test with CAKI-1 renal, 68.3%. Besides, the growth is 36.4% in the test with A498 renal, -53.7% (active) with CCRF-CEM leukemia and -35.7% (active) in the test on MOLT-4 leukemia.

Regarding `Cc1cc(Cl)ccc1Nc1nc(C(F)(F)F)ccc1C(=O)N/N=C/c1c(Cl)cccc1Cl`, the growth in the test on SK-MEL-2 melanoma was -17.4% (active); with EKVX NSCLC it was 0.628% (active); with SN12C renal, 6.51% (active); in the test with UO-31 renal it was 4.21% (active); with ACHN renal, -8.52% (active); in the test with CAKI-1 renal, -22.7% (active). Moreover, the values for the growth in the test on A498 renal, in the test on CCRF-CEM leukemia and in the test with MOLT-4 leukemia were -60.8% (active), -18% (active) and -16.8% (active), respectively.

For the compound `Cc1ccc(C2NC(=S)N3C(c4ccc(C)cc4)NC(=S)N23)cc1` (centres undefined), the growth in the test with SK-MEL-2 melanoma was -32.9% (active); in the test with EKVX NSCLC, 43.1%; with SN12C renal it was 52.5%; with UO-31 renal, 12.7%; in the test with ACHN renal it was 63.4%; in the test on A498 renal it was 49.6%. Moreover, the growth in the test on CCRF-CEM leukemia is 12.3%; in the test with MOLT-4 leukemia it was 24.8%.

Regarding `COc1ccc(/C=C2\CCCC3=C2NC(N)=NC3c2ccc(OC)c(OC)c2)cc1OC` (centres undefined), the growth in the test on SK-MEL-2 melanoma is 56.8%; in the test on EKVX NSCLC, 82.7%; in the test with SN12C renal, 57.4%; in the test with UO-31 renal it was 63%; in the test with ACHN renal it was 27.3%; with CAKI-1 renal it was 55.9%. The figures for the growth with A498 renal, with CCRF-CEM leukemia and with MOLT-4 leukemia were 91.3%, 15.3% and 53.1%, respectively.

Regarding `Nc1nc(N)c(N)c(Nc2ccc(CCO)cc2)n1`, the growth in the test with SK-MEL-2 melanoma is 118%; with EKVX NSCLC, 91.9%; in the test on SN12C renal, 100%; in the test on TK-10 renal it was 102%; with ACHN renal, 106%; with CAKI-1 renal, 100%. Moreover, the growth with A498 renal is 92.8%.
